# Screens (PubChem)
# Shown are actives, neighbours in structure and some others; about 3.3% of the full set was active somewhere.
# NS1 inh – qHTS Assay for Inhibitors of Influenza NS1 Protein Function | Potency, µM (titrated, usually from 46.1 µM) | hit rate 0.4% among 270,000; calls by dose curve; note: actives are rising curves; nearly all actives have a fitted effect of over 50% in size
#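 Compounds were scored for reversing the slow growth caused by influenza A NS1 in S. cerevisiae, measured by optical density at 600 nm. Assay medium contained 2% galactose at pH 6.0; NS1-free yeast of the same strain were the positive control.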
# Tb PYK inh – qHTS of Trypanosoma Brucei Inhibitors; pyruvate kinase (Trypanosoma brucei), Q57TT1; hit rate 0.12% among 410,000; TbPYK enzyme, Kinase-Glo Plus ATP luminescence, 45 min; Potency, µM (highest dose often 76.8 µM), hits mostly inhibitors; note: nearly all actives have a fitted effect of over 50% in size
#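 Screened from lowest to highest concentration, compounds were pinned into TbPYK/substrate mixtures, and ADP (130 uM final) was added. Plates sat at room temperature for 45 min prior to Kinase-Glo Plus detection by luminescence.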
# Sm TGR block – qHTS Assay for the Inhibitors of Schistosoma Mansoni Peroxiredoxins. hit rate 3% among 360,000. AID 485364, 2010. Schistosoma mansoni thioredoxin glutathione reductase (TGR), Q962Y6. purified TGR, DTNB reduction, TNB absorbance 405 nm. Potency, µM (series often up to 114 µM), hits mostly inhibitors; note: nearly all actives have a fitted effect of over 60% in size
#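 First, TGR (20 nM dispensed) and NADPH were mixed with compound. Second, a 15 min room-temperature incubation followed. Third, further NADPH and then DTNB were added to start the reaction. Finally, TNB absorbance was monitored kinetically.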
# LmPK inhibitor – qHTS Assay for Inhibitors of Leishmania Mexicana Pyruvate Kinase (LmPK); Q27686; purified LmPK, Kinase-Glo ATP luminescence, 1 h; Potency, µM (series often up to 57.5 µM), hits mostly inhibitors; hit rate 0.37% among 290,000; AID 1721, 2009
# Target sequence (Q27686 whole entry, looked up): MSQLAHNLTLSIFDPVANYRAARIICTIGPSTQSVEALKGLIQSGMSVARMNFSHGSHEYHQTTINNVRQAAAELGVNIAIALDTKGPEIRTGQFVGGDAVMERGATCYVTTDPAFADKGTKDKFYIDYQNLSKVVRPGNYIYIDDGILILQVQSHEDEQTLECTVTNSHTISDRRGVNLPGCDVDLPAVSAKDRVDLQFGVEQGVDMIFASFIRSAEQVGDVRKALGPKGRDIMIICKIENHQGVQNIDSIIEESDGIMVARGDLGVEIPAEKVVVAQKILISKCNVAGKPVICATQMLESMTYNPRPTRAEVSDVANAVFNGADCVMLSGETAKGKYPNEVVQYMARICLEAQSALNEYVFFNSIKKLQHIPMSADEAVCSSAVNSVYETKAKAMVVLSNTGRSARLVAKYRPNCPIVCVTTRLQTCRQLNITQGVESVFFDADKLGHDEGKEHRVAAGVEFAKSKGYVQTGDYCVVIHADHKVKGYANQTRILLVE
#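 Screened at intermediate enzyme activity to detect both inhibitors and activators: LmPK at 0.1 nM, with a 0.5 nM enzyme column as activation reference. PEP 0.5 mM, ADP 0.1 mM; ATP detected by luminescence after 1 h.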
# SARS PLP yeast – qHTS of Yeast-based Assay for SARS-CoV PLP. Potency, µM (series often up to 32.9 µM), usual class: activators. AID 485353, 2010. S. cerevisiae expressing SARS-CoV PLpro, growth rescue. hit rate 0.19% among 330,000; calls by dose curve; note: nearly all actives have a fitted effect of over 55% in size
# RE007 growth inh – qHTS Assay for Inhibitors of the HIV-1 protein Vpr; S. pombe RE007 Vpr strain, BacTiter-Glo ATP luminescence, 24 h; Potency, µM (doses to about 92.2 µM), actives largely listed as inhibitors; hit rate 0.21% among 360,000; AID 651644, 2012; active = well fitted falling curve with a large enough effect; inconclusive = small, poorly fitted or top-dose-only effect; inactive = no such curve, though single readings can be large or run the other way; note: nearly all actives have a fitted effect of over 50% in size
#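 Fission yeast RE007 carrying one integrated HIV-1 vpr copy, seeded at OD 0.01 in PMG+AL medium with 23 nL pinned compound. Grown 24 h at 30 degrees; viability read by BacTiter-Glo luminescence after 5 min.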
# Hits are given with their value; - = inactive; ? = inconclusive; . = not tested or not shown; [ ] = remark or other dose. Unless noted, calls come from the whole dose curve; as a rule, active = well fitted curve in the direction sought with a large enough effect; inconclusive = small, poorly fitted or top-dose-only effect, or another doubt; inactive = no such curve, though single readings can be large; an effect the other way counts as inactive or inconclusive.
SMILES,NS1 inh,Tb PYK inh,Sm TGR block,LmPK inhibitor,SARS PLP yeast,RE007 growth inh
N#Cc1c([N+](=O)[O-])cc([N+](=O)[O-])cc1S(=O)(=O)Cc1ccccc1,.,-,0.355µM,.,-,?
COc1ccc(/C=C(\C#N)C(N)=O)c(OC)c1,-,.,.,.,.,.
Cc1cc(C(=O)COC(=O)C(C)NC(N)=O)c(C)n1Cc1ccco1 (configuration not stated),.,-,-,-,-,-
Cn1c(N)c(C#N)c2c(c1=S)CSC(C)(C)C2,-,-,12.6µM,-,-,-
O=C1CC(N2CCOCC2)C(=O)N1c1ccc(Cl)cc1 (configuration not stated),-,-,22.4µM,-,-,?
COc1ccccc1CNC(=O)CCCn1c(=O)c2ccccc2n(Cc2ccc(C)cc2)c1=O,.,-,-,.,.,.
Cc1ccc(S(=O)(=O)NCCc2cn3nc(C)c(C)nc3n2)cc1C,-,-,-,-,-,-
CCOC(=O)c1ccc(N2C(=O)CC(N3CCCC(C)C3)C2=O)cc1 (configuration not stated),-,-,25.1µM,-,-,3.16µM
Nc1ccc(/C=C/C(=O)c2ccco2)cc1,-,-,-,-,-,?
CC(C)c1ccc(N2CCN(C(=O)c3ccccc3NC(=O)/C=C\C(=O)O)CC2)cc1,-,-,40µM,-,-,-
Cc1ccnc(NC(c2ccncc2)c2c(C)[nH]c3ccccc23)c1 (configuration not stated),-,-,2µM,-,-,-
O=C(NC(=S)Nc1ccccc1CO)C1CCCCC1,.,-,.,.,-,-
O=C(CCS(=O)(=O)c1ccccc1)Nc1nncs1,-,-,20µM,-,-,-
O=C(CSc1nncn1-c1ccccn1)Nc1ccccc1Cl,-,-,-,-,-,-
Cc1ccnc(NS(=O)(=O)c2ccc(NC(=O)C(C)(C)Oc3ccc(Cl)cc3)cc2)n1,.,-,-,.,.,.
O=C(CCS(=O)(=O)c1ccccc1)Nc1nc2c(s1)COc1ccccc1-2,-,-,31.6µM,-,-,-
O=S(=O)(O)c1ccc(O)cc1,.,-,.,.,.,.
COc1ccc(N2C(=O)CC(N3CCCC4CCCCC43)C2=O)cc1 (configuration not stated),-,-,11µM,-,-,7.1µM
COc1ccc(CN(C)C(=O)CCl)cc1,.,-,22µM,-,-,-
CC(C)OC(=O)CN1C(=O)S/C(=C/c2ccc(N3CCCCC3)o2)C1=O,-,?,6.3µM,-,-,-
Cc1ccc(C(=O)CCNc2ccccc2)o1,-,-,25.1µM,-,.,11.2µM
COc1ccccc1CNc1ncnc2c1c(-c1ccccc1)cn2-c1ccc(Br)cc1,.,-,-,.,.,.
COc1ccc(OC)c(NC(=O)CN(c2ccc(C)cc2)S(=O)(=O)c2c(C)noc2C)c1,-,-,-,-,-,-
CCCN(CC(=O)Nc1ccccc1OC)Cc1c(O)ccc2ccccc12,-,-,2µM,-,-,-
Cc1ccc(CNC(=O)c2c(-c3ccccc3Cl)noc2C)cc1,-,-,-,-,-,-
SMILES,NS1 inh,Tb PYK inh,Sm TGR block,LmPK inhibitor,SARS PLP yeast,RE007 growth inh
Oc1c(C(c2ccccc2)N2CCN(Cc3ccccc3)CC2)sc2ncnn12 (configuration not stated),?,-,-,-,-,-
COc1ccc(-c2nc3sc(CCNC(=O)c4ccc(C(C)(C)C)cc4)c(C)n3n2)cc1,.,-,-,.,.,.
CC(=O)OCC(=O)[C@@]1(O)CCC2C3CCC4=CC(=O)C=CC4(C)C3C(O)C[C@]21C (some centres not stated),.,-,.,.,.,.
CCc1nnc(NC(=O)CSc2sc3c(O)cc(=O)[nH]c3c2C#N)s1,-,-,35.5µM,-,-,-
OCCNc1ncnc2nc[nH]c12,-,.,.,.,.,.
O=C(NC1CC(=O)N(c2ccc(F)cc2)C1)c1cc2ccccc2o1 (configuration not stated),.,-,-,.,.,.
O=C(N/N=C\C=C\c1ccco1)C1COc2ccccc2O1 (configuration not stated),-,-,3.2µM,-,-,-
CCCN(CCC)CCCNC(=S)Nc1ccc2nc(N3CCCC3)cc(C)c2c1,.,-,45µM,-,-,-
Cc1cc(C(C2C(=O)CC(C)(C)CC2=O)C2C(=O)CC(C)(C)CC2=O)cc(C)c1OC(F)F,-,-,31.6µM,-,?,-
Cc1ccc(C)c(OCc2cc(C(=O)N3CCN(C(=O)c4ccco4)CC3)no2)c1,-,-,-,-,-,-
COc1cc(/C=N/Nc2nc3ccccc3[nH]2)cc(OC)c1O,-,-,-,-,-,-
COC(=O)c1ccc(N2C(=O)CC(N3CCOCC3)C2=O)cc1 (configuration not stated),-,-,?,-,-,28.2µM
O=[N+]([O-])c1cnc(Sc2ccncn2)s1,-,-,0.32µM,-,-,1µM
CCOC(=O)Cc1csc(NC(=O)/C=C/c2ccco2)n1,-,-,11µM,-,-,-
Cc1ccc(NC(=O)C(=O)NCC(c2cccnc2)N2CCOCC2)cc1C (configuration not stated),.,-,-,.,.,.
O=C(CCCCCNC(=S)Nc1ccccc1)C[N+](=O)[O-],.,-,25µM,-,-,-
COc1ccccc1-n1cc(-c2ccccc2)[nH]c1=S,-,-,-,-,-,-
CO[C@H](C(=O)[C@@H](O)[C@@H](C)O)C1Cc2cc3cc(O[C@H]4C[C@@H](O[C@H]5C[C@@H](O)[C@H](O)[C@@H](C)O5)[C@@H](O)[C@@H](C)O4)c(C)c(O)c3c(O)c2C(=O)[C@H]1O[C@H]1C[C@@H](O[C@H]2C[C@@H](O[C@H]3C[C@](C)(O)[C@H](O)[C@@H](C)O3)[C@H](O)[C@@H](C)O2)[C@H](O)[C@@H](C)O1 (some centres not stated),.,-,.,.,.,.
CC(C)(C)c1ccc(C(=O)Cn2nc(C(=O)O)c3ccccc3c2=O)cc1,-,-,-,-,-,-
Cc1cccc(C)c1N/C=C/c1onc(C)c1[N+](=O)[O-],-,-,89µM,-,.,-
FC(F)(F)c1cc(-c2ccco2)nc(NCc2cccs2)n1,-,-,20µM,-,-,-
CC1=C(c2ccc(C(C)C)cc2)S(=O)(=O)NC1=NCCCN1CCN(c2ccccc2F)CC1,.,-,-,.,.,.
Cc1cc(C)cc(N(CC(=O)O)S(=O)(=O)c2cccnc2)c1,-,.,.,.,.,.
OCCN1CCN(Cc2cc(Cl)c3cccnc3c2O)CC1,-,-,44.7µM,-,17.8µM,-
O=C(NC(=S)Nc1ccc(N2CCOCC2)cc1)c1ccccc1,.,-,16µM,-,-,-
COc1ccc2cc(C3CC(c4ccco4)=NN3S(=O)(=O)c3ccccc3)c(Cl)nc2c1 (configuration not stated),?,-,-,-,-,-
Cc1ccc(CNc2nc(-c3ccco3)nn2C(=O)c2ccccc2[N+](=O)[O-])cc1,.,-,-,.,.,.
O=C(/C=C\N1CCOCC1)c1ccc(Br)cc1,-,-,16µM,-,-,-
Cc1ccc(Cl)cc1-n1ncc2c(N3CCN(Cc4ccccc4)CC3)ncnc21,.,-,-,.,.,.
